Compounds with a hit are over-represented: about 2.3% of the library has one in this group of screens.
M1 antag – human CHRM1 antagonism; P11229; CHO-K1 hM1, Fluo-8 calcium fluorescence, ACh EC80 antagonist; inhibition, % at 3 µM; 360,000 tested, 1.3% active; AID 588852;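 active = percent inhibition above its own plate's cutoff, namely the mean of that plate's compound wells plus 3 SD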;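 also: peak over basal fluorescence ratio during 140 s after agonist addition; 0% = ACh EC80 plus DMSO and 100% = DMSO alone without agonist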
Target sequence (P11229 whole entry, looked up): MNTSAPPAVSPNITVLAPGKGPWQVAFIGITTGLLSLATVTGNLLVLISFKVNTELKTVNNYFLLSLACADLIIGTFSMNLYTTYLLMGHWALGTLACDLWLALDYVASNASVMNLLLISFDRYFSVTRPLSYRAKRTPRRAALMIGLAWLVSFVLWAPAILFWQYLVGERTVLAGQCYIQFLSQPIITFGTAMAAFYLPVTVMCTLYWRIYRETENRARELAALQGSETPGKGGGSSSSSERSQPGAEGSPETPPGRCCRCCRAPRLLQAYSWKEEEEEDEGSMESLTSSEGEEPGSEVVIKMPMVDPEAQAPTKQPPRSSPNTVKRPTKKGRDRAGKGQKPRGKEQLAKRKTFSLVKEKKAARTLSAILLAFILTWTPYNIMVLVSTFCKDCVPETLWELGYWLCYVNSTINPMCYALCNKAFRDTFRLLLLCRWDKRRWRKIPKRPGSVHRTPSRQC
M1 ag parental – counter-screen for M1 agonists: effect in parental CHO-K1 cells | Fluo-8 calcium fluorescence; scaled to maximal ATP response, vehicle zero | activation, % at 3 µM | 360,000 tested, 0.48% active | AID 602248; in the data active = activation above about 15%;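 also: untransfected CHO-K1 host cells lacking M1 receptor as counterscreen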
CHO-K1 Ca antag – M1 antagonist counterscreen hit in parental CHO-K1 cells; ATP-induced calcium, Fluo-8 fluorescence; inhibition, % at 3 µM; 360,000 tested, 0.6% active;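 active = inhibition above a per-plate cutoff, the plate's mean sample inhibition plus 3 SD, cut at about 24% in these data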;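 also: 0% = DMSO plus EC80 ATP and 100% = DMSO alone without ATP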
M1 PAM – human CHRM1 positive allosteric modulation. P11229. CHO-K1 hM1, Fluo-8 calcium fluorescence, ACh EC20; 0% = ACh EC20, 100% = maximal ACh. activation, % at 3 µM. 360,000 tested, 0.088% active; in the data active = activation above about 19%, passing the limit was not always enough
CHO-K1 Ca PAM – nonselective activator or artifact in parental CHO-K1 calcium assay | activation, % at 3 µM | ATP EC20, Fluo-8 calcium fluorescence; 0% at ATP EC20, 100% at ATP max | 360,000 tested, 0.02% active;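 active = activation above the run cutoff, the mean activation of all test compounds plus 3 SD, cut at about 40% in these data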;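 also: peak over basal fluorescence ratio in a 140 s read after ATP addition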
CHRM1 agonist – human M1 muscarinic receptor agonism. P11229. activation, % at 3 µM. 360,000 tested, 0.33% active. CHO-K1 hM1, Fluo-8 calcium fluorescence, agonist mode; 0% DMSO, 100% acetylcholine EC100. AID 588814;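 active = activation above the run's mean compound activation plus 3 SD, cut at about 16% in these data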;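 also: peak over basal fluorescence ratio within a 140 s kinetic read after compound addition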
An asterisk follows results filed as active.

SMILES	M1 antag	M1 ag parental	CHO-K1 Ca antag	M1 PAM	CHO-K1 Ca PAM	CHRM1 agonist
Cc1no[n+]([O-])c1COc1cccc(/C=C2\N=C(c3ccccc3)OC2=O)c1	-10	-1	5	11	13	-3
CC(C)Cn1c(N)c(C(=O)COC(=O)Cc2cccc(C(F)(F)F)c2)c(=O)n(C)c1=O	38*	11	23	-18	-27	-2
CC(=O)C1=C(C)NC(=S)NC1c1cc([N+](=O)[O-])ccc1O (stereo not drawn)	-12	17*	-7	8	0	-1
O=C(O)CCC(=O)Nc1ccc(Oc2ncnc3cc(Cl)ccc23)nc1	12	1	0	-5	-11	-2
O=C1/C(=C\c2cccc([N+](=O)[O-])c2O)SC(=S)N1Cc1ccccc1	-7	1	-9	8	-20	0
O=C1c2[nH]nc(-c3ccccc3O)c2C(c2cccc(Cl)c2)N1Cc1ccco1 (stereo not drawn)	4	0	24*	9	-9	-3
COc1cccc(NC(=O)COc2ccc(C(=O)N3CCN(C)CC3)cc2)c1	1	0	2	-2	-14	-6
CCCCNC(=S)N(C)/N=C/c1ccc(OCC(=O)Nc2ccc(OC)cc2)c(OC)c1	34*	4	18	-19	-3	-1
O=C(Nc1ccc(Br)cc1)NC1CCCCCCC1	30*	14	10	-14	-1	3
CCOC(=O)C1(Cc2ccccc2)CCCN(Cc2ccncc2)C1 (stereo not drawn)	-3	1	-13	3	10	-4
O=C(c1cnn2c(-c3ccccc3)cc(-c3ccccc3)nc12)N1CCN(Cc2ccccc2)CC1	32	3	3	-9	2	-3
Cc1ccc2nc(-c3ccccc3C)oc(=O)c2c1	-18	0	-4	12	-3	-2
CC(C)c1ccc(CN2CCC2(C)C(=O)Nc2cnc3ccccc3c2)cc1 (stereo not drawn)	7	0	8	-7	-5	-7
CC(=O)Oc1ccc(C)cc1-n1nc2ccccc2n1	2	0	24*	4	-5	-2
CCC(=O)/C=C1\Sc2ccc(OC)cc2N1CC	2	-1	9	6	0	-4
COc1ccc(N2CCN(C(=O)COC(=O)c3ccc(-n4nc(C)cc4C)cc3)CC2)cc1	-5	4	-16	10	-8	-1
CCc1nc2ccc(C(=O)Nc3ccc(OC)c(OC)c3)cn2c1N(CCC(C)C)CCN(C)C	-5	0	-8	-3	11	18*
COc1ccc(CN2CCN(S(=O)(=O)c3ccccc3)CC2)c(OC)c1OC	-21	1	3	18	12	-3
S=c1nc(-c2cc(Cl)ccc2Cl)[nH][nH]1	1	0	26*	15	-14	6
Cc1cc(C(=O)N/N=C2\CC(=O)CC(C)(C)C2)c2ccccc2n1	5	0	26*	1	-8	-7
NC(=O)c1c(-c2ccc(Cl)cc2Cl)csc1NC(=O)Cc1ccccc1	44*	11	22	-25	9	-7
CCOC(=O)C1CCCN(c2ncnc3c2cnn3-c2cccc(C)c2)C1 (stereo not drawn)	16	2	-8	-26	-10	44*
CCCCCC[N+](C)(C)CC/C=C1/c2ccccc2Sc2ccc(Cl)cc21	99*	0	2	-24	-3	-7
CC(C)Sc1n[nH]c(=O)n1-c1ccccc1	-4	1	7	3	9	-2
CCCn1ncc(CN2CCC(CO)(Cc3ccc(OC)cc3)CC2)c1C	42*	0	-7	-32	8	-14
SMILES	M1 antag	M1 ag parental	CHO-K1 Ca antag	M1 PAM	CHO-K1 Ca PAM	CHRM1 agonist
OC(c1cc(C(F)(F)F)nc2c(Cl)cc(Cl)cc12)C1CCCCN1 (stereo not drawn)	-8	18*	-1	7	15	3
Cc1nc2ccc(NS(=O)(=O)c3c(F)cc(F)cc3Br)cc2s1	37*	10	1	-15	-21	-1
CCCCCCN1CCN(C2CN(C3CCCCC3)S(=O)(=O)C2)CC1 (stereo not drawn)	0	2	-1	0	13	5
Cc1ccccc1NC(=O)C1CCCN(S(=O)(=O)c2ccc3c(c2)C(C)(C)C(=O)N3C)C1 (stereo not drawn)	-1	0	30*	1	-3	-2
CC1=[N+](C)N(c2ccccc2)C(=O)C1N=C/C=C/c1ccccc1 (stereo not drawn)	99*	1	-5	-26	9	-7
COc1ccc(NC(=O)Nc2ccc3c(c2)N(C)C(=O)CS3)cc1OC	-8	4	-6	-4	-6	2
O=C(Cn1c2ccccc2c(=O)c2ccccc21)Nc1ccccc1F	-5	0	0	2	6	-7
O=C(NCCc1ccc(F)cc1)Nc1ccc([N+](=O)[O-])cc1	28	15	18	-9	-11	1
COc1ccccc1C(CNC(=O)CN1C(=O)NC(C)(c2ccc3ccccc3c2)C1=O)N1CCCC1 (stereo not drawn)	65*	1	-19	-27	20	-8
CC(C)(C)OC(=O)N(Cc1ccccc1)Cc1ccccc1OCc1cccc(NC(=O)c2ccccc2)c1	-10	1	2	4	3	-3
Fc1ccc(-[n+]2nc(Nc3ccccc3)sc2-c2c(Cl)cccc2Cl)cc1	22	15*	-7	-20	2	-2
CCCCNC(=S)N(C)/N=C/c1ccc(OCC(=O)Nc2c(C)cc(C)cc2C)c(OC)c1	-7	-1	5	3	-4	-1
O=C1C2C3C=CC(C3)C2C(=O)N1c1ccc(N2CCN(c3ccccn3)CC2)c([N+](=O)[O-])c1 (stereo not drawn)	39*	14	20	-17	-13	1
O=C(N[C@@H](Cc1ccccc1)C(=O)N1CCC2(CC1)NCCc1[nH]cnc12)c1cccc(Br)c1	39*	0	-2	-18	-17	-5
CN(Cc1ccccc1F)C(=O)c1ccc2c(=O)n3c(nc2c1)CCC3	-7	7	5	5	0	-6
CC(C(O)C12CC3CC(CC(C3)C1)C2)N1CCCCC1 (stereo not drawn)	59*	0	-4	-28	6	-10
CCOc1ccc(NS(=O)(=O)c2ccc(C)c(C(=O)NCCCn3ccnc3)c2)cc1	-5	0	-4	-1	-2	-7
CC(NC(=O)C(=O)N1CCCCC1)C(c1cccs1)N1CCN(c2ccccc2)CC1 (stereo not drawn)	-12	2	-14	14	0	-3
CCOC(=O)C1(CCOc2ccccc2)CCN(Cc2ccc(OC)cc2)CC1	13	18*	5	-8	11	3
CCOc1ccc(NC(=O)COc2ccc(C(=O)NCCc3ccccc3)cc2)cc1	-1	1	29*	1	-12	-2
